# Results published in ChEMBL document CHEMBL3433997, “St. Jude Leishmania screening dataset” (2016).
# Key:
# Format in all cases: functional
# [1] = target: Solute carrier family 2, facilitated glucose transporter member 1 (Homo sapiens) (UniProt P11166); assay: ST_JUDE_LEISH: Cytotoxicity at 2uM final concentration against transgenic Leishmania Mexicana promastigotes LmGLUT1 that are glucose transport deficient and complemented with the human glucose transporter GLUT1. Activity is measured by DNA content using SYBR green in vitro
# [2] = target: Hexose transporter 1 (Plasmodium falciparum) (UniProt O97467); assay: ST_JUDE_LEISH: Cytotoxicity at 2uM final concentration against transgenic Leishmania Mexicana promastigotes LmPfHT that are glucose transport deficient and complemented with the Plasmodium falciparum hexose transporter. Activity is measured by DNA content using SYBR green in vitro
# [3] = target: Glucose transporter (Leishmania mexicana) (UniProt O61059); assay: ST_JUDE_LEISH: Cytotoxicity at 2uM final concentration against transgenic Leishmania Mexicana promastigotes LmGT2 that are glucose transport deficient and complemented with the L. Mexicana glucose transporter 2. Activity is measured by DNA content using SYBR green in vitro
# Sequence of Solute carrier family 2, facilitated glucose transporter member 1 (Homo sapiens) (P11166 whole entry): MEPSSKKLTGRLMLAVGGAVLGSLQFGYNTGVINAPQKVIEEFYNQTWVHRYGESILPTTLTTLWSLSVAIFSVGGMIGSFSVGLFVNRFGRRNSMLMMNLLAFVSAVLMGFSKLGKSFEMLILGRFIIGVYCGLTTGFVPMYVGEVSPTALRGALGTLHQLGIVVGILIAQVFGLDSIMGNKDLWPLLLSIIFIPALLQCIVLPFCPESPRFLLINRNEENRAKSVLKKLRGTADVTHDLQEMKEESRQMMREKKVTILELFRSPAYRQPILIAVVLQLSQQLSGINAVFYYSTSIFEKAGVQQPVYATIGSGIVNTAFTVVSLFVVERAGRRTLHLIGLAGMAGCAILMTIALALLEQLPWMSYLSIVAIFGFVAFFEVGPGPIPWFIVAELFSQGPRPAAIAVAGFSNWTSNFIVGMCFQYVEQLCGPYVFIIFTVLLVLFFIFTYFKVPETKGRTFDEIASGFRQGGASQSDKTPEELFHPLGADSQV
Compound,inhibition [1] [%],inhibition [2] [%],inhibition [3] [%]
COc1ccc(NC(=O)[C@H](CC(C)C)Nc2ccnc(NCCc3ccc(F)cc3)n2)cc1,1.22,1.43,1.38
N#Cc1cc(C(=O)c2cc(Cl)ccc2O)cn(-c2cccc(C(F)(F)F)c2)c1=O,8.27,7.71,5.33
Cc1cc2nc(-c3ccc(C(=O)NC4CCN(Cc5ccccc5)CC4)s3)[nH]c2cc1C,2.92,2.77,2.98
CCN(CC)CCNC(=O)/C(=C/C=C/c1cc2cc(Cl)c(Cl)cc2[nH]1)OC,2.44,-0.18,-1.46
O=C(/C=C/c1ccc(Cl)c(Cl)c1)NC1CCC(CN2CCC(c3nc4cc(O)ccc4[nH]3)CC2)CC1 (stereo not given),2.81,3.99,2.71
CC1(C)NC(=N)N=C(NOCC=Cc2ccccc2)N1,3.05,2.87,3.12
COc1ccc(Cc2nc(/N=C(\N)Nc3ccccc3)ccc2OC)cc1,0.38,1.68,-0.02
Cc1cccc2nc(-c3ccc(-c4cccc(NC(=O)c5cnccc5C(F)(F)F)c4)cc3)[nH]c12,11.2,10.4,8.19
Cc1cc(NC(=O)[C@H](CC2CCCCC2)Nc2ccc(C#N)c3ccccc23)ccc1F,5.97,7.28,1.62
COC(=O)CC[C@H](NC(=O)[C@H](C)NC(=O)OC(C)(C)C)C(=O)OC,4.67,0.48,0.89
CN1CC(c2ccccc2)c2cc(O)c(CN3CCCCC3)cc2CC1Cc1ccccc1 (stereo not given),9.54,7.19,6.78
CC1(CCCCN2CCC(c3c[nH]c4cnccc34)CC2)C(=O)Nc2cccc(Cl)c21 (stereo not given),0.37,0.54,1.21
CCNc1cc(C(=O)N[C@@H](Cc2ccccc2)[C@H](O)CNCCC(C)(C)C)c(F)c(N2CCCCS2(=O)=O)c1,6.09,-0.44,0.33
COc1ccc(CNC(=O)c2cnc3c(O)cccc3c2Nc2cccc(NC(=O)c3ccc(Cl)c([N+](=O)[O-])c3)c2)cc1,0.79,6.77,4.02
c1cc(CNCCc2ccncc2)cc(-c2ccc(-c3nc4ccccc4[nH]3)cc2)c1,1.46,2.38,0.79
CN1CCN(c2ccnc3ccc(NC(=O)Cc4ccc(OCc5ccccc5)cc4)cc23)CC1,7.43,7.76,8.79
Cc1cnc(CN(Cc2ccc(-c3ccc(CNCCc4ccc(S(C)(=O)=O)cc4)cn3)cc2)C(=O)c2ccc([N+](=O)[O-])c(C)c2)cn1,1.89,3.15,1.98
Cc1csc(-c2nc(NCc3cccnc3)ncc2-c2ccsc2)n1,2.02,2.53,3.04
COc1ccc(-c2nc3c(NCc4ccccc4)nccc3[nH]2)c(OC)c1,4.06,4.06,2.67
CS(=O)(=O)NCCCNCc1cccc(-c2ccc(-c3nc4cc(C(F)(F)F)ccc4[nH]3)cc2)c1,7.6,3.88,0.95
COc1cc(Cc2cnc(N)nc2N)cc(OCCNC(=O)OCc2ccccc2)c1OC,-1.11,-1.55,-1.22
COc1ccc(CCNC(=O)c2cc3c(=O)n4cccc(C)c4nc3n(C)c2=N)cc1,13.4,10.1,15.2
CN1CCC(N2CCN(Cc3ccc(-c4cccc(-c5nc6cc(F)ccc6[nH]5)c4)cc3)CC2)CC1,2.39,2.13,2.94
Cc1ccccc1OCC(O)CN1CCC(C2CCN(CC(O)COc3ccccc3C)CC2)CC1 (stereo not given),2.25,2,2.28

Compound,inhibition [1] [%],inhibition [2] [%],inhibition [3] [%]
CC(CN1CCN(C)CC1)C(=O)Nc1cccc(-c2ccc(-c3nc4cc(C(F)(F)F)ccc4[nH]3)cc2)c1 (stereo not given),5.29,4.14,5.41
COc1ccc(OC)c2c1CCN(CCN1CCC(C(=O)Nc3ccc(C(=O)Nc4ccc(Cl)cc4)cc3)CC1)C2,1.55,0.47,0.22
CN1CCN(c2nsc3ccc(-c4ccc(NC(=O)Nc5ccccc5)cc4)cc23)CC1,2.28,0.56,0.99
CCC1CN2CCc3c([nH]c4ccc(OC)cc34)C2CC1CC1NCCc2cc(OC)c(OC)cc21 (stereo not given),3.04,3.2,4.05
CC(C)CCN1CCC(Oc2ccc(NC(=O)c3ccsc3)cc2Cl)CC1,-0.7,1.67,1.45
Cc1[nH]c(C)c(-c2ccc(OCc3ccc(F)cc3)nc2)c(=O)c1Br,2.71,2.42,0.74
O=c1cc(NCCCNCc2ccc(Cl)c(Cl)c2)[nH]c2ccc(C(F)(F)F)cc12,2.13,1.67,2.08
C=CCc1ccc(C[C@H](NC(=O)OC(C)(C)C)C(=O)OC)cc1,22.2,40.4,34.5
Cc1ccc(-c2ccn(Cc3ccc(OCc4ccccc4)cc3)n2)cn1.Cc1ccc(-c2ccnn2Cc2ccc(OCc3ccccc3)cc2)cn1,0.13,0.76,0.25
Brc1ccc(Nc2nc(NCc3ccccc3)c3ccccc3n2)cc1,22.6,16.5,6.03
CCC(NC[C@@H](O)[C@H](Cc1ccccc1)NC(=O)c1cc(C2CCCC2)cc(N2CCCC2=O)c1)c1cccc(Cl)c1 (stereo not given in full),2.16,2.04,4.65
N#Cc1cccc(NC(=O)Nc2cccc(-c3cccc(-c4nc5cc(F)ccc5[nH]4)c3)c2)c1,9.7,7.87,8.96
Cc1cccc2nc(-c3ccc(-c4ccc(CN5CCCC(N)C5)cc4)s3)[nH]c12 (stereo not given),0.2,0.06,0.74
COc1ccc(-c2ccc(NC(=O)c3ccc(C#N)cc3)cc2)cc1CN1CCCC1,1.22,0.11,-3.17
O=C(NCCNc1nc(NCCNC(=O)Nc2ccccc2)c2ccc(=O)n(-c3c(F)cccc3F)c2n1)Nc1ccccc1,2.75,1.99,-0.37
CC(C)C1=C[C@H]2C[C@]3(C4OCCO4)[C@@H]4CC[C@@H](C)[C@H]4C[C@@]2(C(=O)OCC2COCO2)[C@]13C(=O)OC(c1ccccc1)c1ccccc1 (stereo not given in full),-1.18,-2.48,-1.79
Nc1ccc(-c2cc(Cl)cc(Cl)c2)cc1-c1cc2ccccc2[nH]1,2.84,1.08,-0.38
O=C(/C=C/c1ccc(Cl)c(Cl)c1)NCCCCCN1CCC(NC(=O)NC2CCCCC2)CC1,1.02,0.4,1.22
Cc1ccccc1C1CCN(c2ncc(C(=O)Nc3ccccc3)cc2Cl)CC1,0.8,0.4,-6.29
CCC(CC)CN1C(=O)C(c2ccccc2)(c2ccccc2)N=C1N,6.55,5.61,6.88
Cc1ccc(S(=O)(=O)n2nccc2-c2c(-c3ccc(Cl)cc3)noc2C)cc1,3.44,3.35,2.23
Nc1cc(/C=C/c2ccc([N+](=O)[O-])s2)nc2ccccc12,16.4,16.5,8.5
CCN(CC)CCNc1ccnc2ccc3ccccc3c12,1.6,6.78,2.97
CC1(C)NC(N)=NC(=N)N1OCCCO,-0.7,-0.74,-1.67

Compound,inhibition [1] [%],inhibition [2] [%],inhibition [3] [%]
COc1cc(C(=O)Nc2ccc3nc(N4CCN(C)CC4)cc(C)c3c2)cc(OC)c1OC,1.09,0.31,-0.52
CCOc1cc(C)ccc1C1CCN(CCCCNC(=O)c2ccc(-c3ccc(Cl)cn3)cc2)CC1,1.1,-0.06,-0.83
O=C(Nc1cc(Cl)cc(Cl)c1)N[C@H]1CCN(CCCCCNC(=O)C2CC2c2ccc(Cl)c(Cl)c2)C1 (stereo not given in full),0.25,-1.16,2.06
Cc1c(CN2CCCCC2)cccc1OCCCNc1nc(NCCc2ccc(O)cc2)nc(N2CCNCC2)n1,5.55,2.95,5.43
O=C(C=Cc1ccc(Cl)c(Cl)c1)NCCCCCN1CCCC(CCCNC(=O)C2CC2c2ccccc2)C1 (stereo not given),2.64,0.94,1.66
C=CCN1C(=O)C(=Cc2cc(Br)ccc2O)SC1=Nc1ccccc1,8.65,6.8,14.5
Cc1cccc2nc(-c3cccc(-c4ccc(NC(=O)COC(C)C)cc4)c3)[nH]c12,-3.18,0.45,-2.12
COc1cc2nc(NCC3CCN(C(=O)c4ccc(-c5ccc(C(=O)N(C)C)cc5C)cc4)CC3)nc(N)c2cc1OC,10.9,9.71,7.15
O=C(/C=C/c1ccc(C(F)(F)F)cc1)NCCCCCN1CCCN(C(=O)Nc2cccc(Cl)c2)CC1,-0.19,-1.13,1.47
CC(C)(CNCc1ccc(Cl)cc1)c1nc(-c2ccc(Cl)c(O)c2)c(-c2ccncc2)[nH]1,0.66,0.31,-1.23
COc1ccc(NC(=O)c2cccc(Br)c2)cc1N1CCN(CCCCCCCN2CCN(c3cc(NC(=O)c4cccc(Br)c4)ccc3OC)CC2)CC1,3.47,2.27,0.78
O=C(c1ccc(-c2cccc(-c3nc4cc(F)ccc4[nH]3)c2)cc1)N1CCCCC1CN1CCC(O)C1 (stereo not given),4.71,4.55,3.96
O=C(c1ccccc1)N(Cc1ccccc1-c1ccc(CNCCc2ccccc2)cc1)C1CCN(Cc2ccccc2)CC1,12.2,10.8,14.7
COc1ccc2nccc([C@@H](O)CN3CCC(NCc4ccc5sc(=O)[nH]c5c4)CC3)c2c1,1.84,5.11,1.2
O=C(N[C@@H](Cc1ccccc1)[C@H](O)CNC1CCCCC1)c1cc(C2CCCC2)cc(N2CCCC2=O)c1,-1.39,-1.21,-3.12
CN1CCCN(Cc2ccc(-c3cccc(NC(=O)c4ccc(C#N)cc4)c3)cc2)CC1,1.03,4.1,-1.1
CCN(CC)CCN(Cc1ccc(-c2ccc(C(F)(F)F)cc2)cc1)C(=O)Cn1nc(-c2ccc(C(F)(F)F)cc2)ccc1=O,1.46,2.04,2.83
O=C(Nc1cccc(C(F)(F)F)c1)c1cccc(S(=O)(=O)NC2CCCN(CC3CCCCC3)C2)c1 (stereo not given),0.39,0.03,0.55
Cc1cc(OCCCNc2nc(NCCc3ccc(O)cc3)nc(N3CCNCC3)n2)c(Cl)c(C)c1Cl,0.58,1.22,0.27
CC(C)C[C@H](NC(=O)c1ccc(OCCN2CCOCC2)cc1)C(=O)N[C@H](/C=N/N1CC(=O)NC1=O)CCc1ccccc1,3.3,4.15,2.88
COc1cc(C=CC(=O)N2CCC3(CC2)CC(=O)c2ccccc2O3)cc(OC)c1OC,1.6,2.09,-0.58
CC(C)(C)OC(=O)Nc1cccc(-c2csc(NC(=N)N)n2)c1,0.85,0.42,-0.52
